Pf growth 96h = P. falciparum growth inhibition at 96 hours; Potency, µM (doses to about 28.7 µM), for the others: at the top dose activity change, negative = inhibition, actives largely listed as inhibitors; P. falciparum luciferase reporter growth, 96 h; actives 6.9% (n = 320,000); also: potency is read from the fitted curve at half-maximal effect; % is scaled to controls: 0 for no effect and ±100 for the full control effect
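Luminescence readout: decreased luciferase signal marks inhibited growth of reporter-expressing P. falciparum in infected red cells (2% hematocrit, 0.05% parasitemia final), exposed to compound two generations (96 h, 37 C, 5% CO2).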
FBPA Giardia inh = Giardia lamblia aldolase inhibition. Potency, µM (doses to about 59.6 µM), for the others: at the top dose activity, negative = inhibition, most hits filed as inhibitors. purified Giardia FBPA. actives 0.71% (n = 290,000). A8B2U2; also: potency is read from the fitted curve at half-maximal effect; % is scaled to controls: 0 for no effect and ±100 for the full control effect; nearly all actives have a fitted effect of over 55% in size
Target sequence (A8B2U2 whole entry, looked up): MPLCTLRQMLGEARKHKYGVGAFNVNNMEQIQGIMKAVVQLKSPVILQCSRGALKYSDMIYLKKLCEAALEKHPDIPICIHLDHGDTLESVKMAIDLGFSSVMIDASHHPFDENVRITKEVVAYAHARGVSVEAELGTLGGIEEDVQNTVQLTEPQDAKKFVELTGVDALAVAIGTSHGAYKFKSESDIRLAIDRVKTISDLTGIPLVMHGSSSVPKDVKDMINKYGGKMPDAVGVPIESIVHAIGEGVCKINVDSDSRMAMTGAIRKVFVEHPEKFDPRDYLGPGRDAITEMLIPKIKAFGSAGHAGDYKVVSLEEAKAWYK
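Giardia FBPA (40 nM reagent) was preincubated 10 min at RT with compound (up to 57.5 uM final), then substrate plus GAPDH/TPI/NAD/arsenate coupling system with diaphorase/resazurin was added; resorufin fluorescence (525/598 nm) was read after 20 min.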
Shiga inhibitor = blocks Shiga toxin action in Vero cells. inhibition, % at 38.7 µM. Vero cells, Shiga toxin protein synthesis inhibition reporter. actives 9.2% (n = 290,000); in the data active = inhibition mostly above about 28%, no sharp cut-off; inactive = mostly below about 43%; also: 0% is about no effect
CHX counter = counter-screen hit for Shiga toxin inhibitors, cycloheximide; cell reporter, cycloheximide protein synthesis inhibition counterscreen; max response, %; actives 12% (n = 300,000); AID 2314; in the data active = max response mostly above about 13%, no sharp cut-off; inactive = mostly below about 14%; also: read at 38.3 µM for the half of the compounds with a filed dose; 0% is about no effect
Pf growth 48h = inhibits P. falciparum growth in the first generation, 48 h. P. falciparum luciferase growth in erythrocytes, 48 h. Potency, µM (highest dose often 28.7 µM), without a hit: at the top dose activity change, negative = inhibition, actives largely listed as inhibitors. actives 5.9% (n = 310,000). AID 504832; also: potency is read from the fitted curve at half-maximal effect; % is scaled to controls: 0 for no effect and ±100 for the full control effect
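Firefly luciferase activity from engineered P. falciparum reports growth; inhibitors lower the luminescent signal. Cultures contained 2% hematocrit erythrocytes at 0.1% final parasitemia.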
NS1 inh = blocks influenza NS1 protein function. Potency, µM (top dose mostly 46.1 µM), inactives show at the top dose activity, positive = more growth. actives 0.4% (n = 270,000). AID 2326; calls by dose curve; also: potency is read from the fitted curve at half-maximal effect; actives are rising curves; nearly all actives have a fitted effect of over 50% in size
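Growth recovery, yeast-based: influenza A NS1 expressed in S. cerevisiae causes slow growth, and suppressors are detected by OD600. The parent strain without NS1 is used as positive control.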
* hit, by the source's call. Compounds with a hit are over-represented: about 21% of the library has one in this group of screens. Unless noted, calls follow the shape of the dose curve; as a rule, active = well fitted curve in the direction sought with a large enough effect; inconclusive = small, poorly fitted or top-dose-only effect, or another doubt; inactive = no such curve, though single readings can be large; an effect the other way counts as inactive or inconclusive.

`O=C(Nc1nnc(SCc2ccccc2F)s1)C1=COCCO1` gave Pf growth 96h 37.4%, FBPA Giardia inh 17.8%, Shiga inhibitor 115.9*, CHX counter 56.5*, Pf growth 48h 20.6% and NS1 inh -20.6%.
For COc1ccc(CNC(=O)Nc2cccc(C)c2)cc1 the results were Pf growth 96h 15.4%, FBPA Giardia inh 2.8%, Shiga inhibitor 78.4, CHX counter 21.9*, Pf growth 48h 125.0% and NS1 inh -12.0%.
`CN(C)c1ncnc2ccc(-c3ccccc3C#N)cc12` gave FBPA Giardia inh -8.1%.
For CCCc1c(C)c2ccc(OCC(C)=O)cc2oc1=O the results were Pf growth 96h 27.1%, FBPA Giardia inh -0.3%, Shiga inhibitor 93.7*, CHX counter 48.6* and NS1 inh -101.7%.
For Cc1cc(C(=O)COC(=O)COc2ccccc2C#N)c(C)n1CC1CCCO1 (centres undefined) the results were Pf growth 96h 14.5% and Pf growth 48h 11.6%.
Screening CNC(=O)CSc1nc2ccccc2c(=O)n1CCc1ccccc1 returned Pf growth 96h inconclusive, FBPA Giardia inh 5.2%, Shiga inhibitor -13.2, CHX counter -3.0, Pf growth 48h -9.1% and NS1 inh -34.4%.
For C/C(CCc1ccco1)=N/NC(=O)CCC(=O)Nc1ccc(Br)cc1 the results were Pf growth 96h 10.4µM*, FBPA Giardia inh 2.1%, Shiga inhibitor -6.7, CHX counter -1.2, Pf growth 48h 4.0% and NS1 inh 8.5%.
For COc1ccc(NC(=O)C(CC(=O)O)Cc2ccc(Cl)cc2)cc1 (centres undefined) the results were Pf growth 96h -2.0%, FBPA Giardia inh 7.1%, CHX counter 0.2, Pf growth 48h 6.4% and NS1 inh 11.0%.
For COCC(=O)N1CCC2(CCCN(Cc3ccc(C#N)cc3)C2)CC1 the results were FBPA Giardia inh 5.9%.
`Cc1ccc(C(=O)N[C@@H](C)CN2C3=NC[C@H](C)N3C[C@H]2Cc2ccc(O)cc2)cc1Br` gave Pf growth 96h 4.15µM*, FBPA Giardia inh 1.4%, Shiga inhibitor 5.0, CHX counter 12.2, Pf growth 48h 10.4µM* and NS1 inh -8.0%.
For Cn1c(N2CCOCC2)c(/C=N/OC(=O)c2ccc(F)cc2)c2ccccc21 the results were Pf growth 96h 1.04µM*, FBPA Giardia inh 3.8%, Shiga inhibitor -14.8, CHX counter -4.4, Pf growth 48h 1.31µM* and NS1 inh -210.8%.
`Cc1ccc(NC(=O)Cn2cc([N+](=O)[O-])nc2C)cc1C` gave Pf growth 96h 68.8%, FBPA Giardia inh -0.7%, Shiga inhibitor -4.3, CHX counter -2.1, Pf growth 48h 0.6% and NS1 inh 6.9%.
`COc1cc(=O)n(C)c2c(OCC3OC(C)(C)OC3(C)C)cccc12` (centres undefined) gave Pf growth 96h inconclusive, FBPA Giardia inh 0.9%, Shiga inhibitor 35.3, CHX counter 9.7*, Pf growth 48h inconclusive and NS1 inh -0.7%.
C[C@@]12C(=O)N(CCc3c[nH]c4ccccc34)CC(=O)N1[C@H]1c3ccccc3OC[C@@H]1[C@@H]2c1ccccc1 was read as Pf growth 96h 6.57µM* and Pf growth 48h 11.7µM*.
`CCOc1ccc(NS(=O)(=O)c2ccc3c(c2)N(C(C)=O)CCS3)cc1` gave Pf growth 96h -23.3%, Shiga inhibitor -4.1, CHX counter -0.6, Pf growth 48h inconclusive and NS1 inh 2.5%.
`CSc1nnc(-c2sc3cc(C(F)(F)F)cnc3c2-c2ccccc2)n1C` gave Pf growth 96h 6.57µM*, FBPA Giardia inh -2.7%, Shiga inhibitor -10.7, CHX counter 1.2 and NS1 inh -0.2%.
For Cc1cc(NC(=O)C(C)C)n(-c2nc3ccccc3s2)n1 the results were Pf growth 96h 63.2%, FBPA Giardia inh -0.2%, Shiga inhibitor 68.6*, CHX counter 31.4* and Pf growth 48h 48.2%.
For O=C(Oc1coc(CSc2ncccn2)cc1=O)c1cccs1 the results were Pf growth 96h inconclusive, FBPA Giardia inh 0.2%, Shiga inhibitor 22.3, CHX counter 16.0* and Pf growth 48h -1.1%.
`O=C(NC(=S)NC1CCCCCC1)c1cncc(Br)c1` gave Pf growth 96h 25.7%, FBPA Giardia inh 9.6%, Shiga inhibitor 84.9*, CHX counter 39.7*, Pf growth 48h 60.0% and NS1 inh 9.5%.
`O=C(NC1CCCCC1)c1sc(N2CCOCC2)nc1-c1ccccc1` gave Pf growth 96h -19.2%, FBPA Giardia inh 10.1%, Shiga inhibitor -1.9, CHX counter -1.2, Pf growth 48h -15.1% and NS1 inh 23.3%.
Screening O=c1c2c([nH]c3ccccc13)CCCCC2 returned Pf growth 96h 1.65µM*, FBPA Giardia inh -1.6%, Shiga inhibitor -6.0, CHX counter -5.1, Pf growth 48h 1.65µM* and NS1 inh -70.4%.
Screening Cc1ccc(-c2nnc(Nc3ccc(C(=O)N(C)C)cc3)c3ccccc23)cc1S(=O)(=O)NCC1CCCO1 (centres undefined) returned Pf growth 96h inconclusive, FBPA Giardia inh -4.4%, Shiga inhibitor -3.3, CHX counter -2.6, Pf growth 48h 2.33µM* and NS1 inh -2.4%.
For Cc1cc2c(s1)c1cnn(Cc3ccccc3F)c(=O)c1n2Cc1ccccc1F the results were Shiga inhibitor 6.7 and CHX counter 14.8.
Screening COc1ccc(-c2cc(OC)c3ccccc3n2)cc1 returned Pf growth 96h 68.3%, FBPA Giardia inh -4.0%, Shiga inhibitor active, CHX counter 14.4, Pf growth 48h 48.3% and NS1 inh -39.3%.
`Cc1ccc(Cl)cc1NC(=O)C1CC1c1ccccc1` (centres undefined) gave Pf growth 96h 9.6%, FBPA Giardia inh -11.4%, CHX counter 0.8, Pf growth 48h -6.9% and NS1 inh -8.5%.
COc1ccc(/C=N/N2C(=N)SCC2=O)cc1 was read as Pf growth 96h 51.6%, FBPA Giardia inh -3.7%, Shiga inhibitor 29.2, CHX counter 14.3*, Pf growth 48h 55.8% and NS1 inh -0.4%.
CCOC(=O)c1nnn(CC(=O)NC(=O)Nc2ccc(F)cc2)c1C(=O)OCC was read as Pf growth 96h -15.0%, FBPA Giardia inh 2.5%, Shiga inhibitor -12.7, CHX counter -1.9 and Pf growth 48h -1.0%.
